{"source": "PubChem BioAssay AID1508622", "about": "(National Center for Advancing Translational Sciences (NCATS), 2021)", "note": "A number with no mark means an inactive call. The source made the active and inactive calls. Calls follow the shape of the dose curve; as a rule, active = well fitted activation curve with a large enough effect; inconclusive = small, poorly fitted or top-dose-only effect; inactive = no such curve, though single readings can be large or run the other way. Potency is read from the fitted curve at half-maximal effect.", "data": [{"assay": "Confirmatory qHTS for Identification of Small Molecule Activators of Huntingtin-Antisense Promoter Activity", "details": "HEK293 HTT-AS promoter firefly luciferase reporter, 24 h; series mostly up to 57.5 µM; activity change, positive = activation: at the top concentration", "how_it_was_run": "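HEK293 luciferase reporter cells, 2,500/well, cultured 24 h, then exposed to compounds at up to 57.5 uM final for 24 h at 37C. Firefly luciferase luminescence read; normalized to vehicle (0%) and zero RLU (-100%).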", "units": {"activity change, positive = activation": "%"}, "values": [{"smiles": "O=C(Nc1cc(Cl)cc(Cl)c1)c1ccc(F)c(S(=O)(=O)N2CCCC2)c1", "activity change, positive = activation": -45.6}, {"smiles": "Cc1ccc(Cl)cc1-n1ncc2c(NC3CCCCC3)ncnc21", "activity change, positive = activation": -26}, {"smiles": "CCS(=O)(=O)N1CC(CC#N)(n2cc(-c3ncnc4[nH]ccc34)cn2)C1", "Potency": "30.1 µM (active)"}, {"smiles": "Cc1ccc(C)c(NC(=O)Cn2c(=O)oc3cc(S(=O)(=O)NCc4ccccc4)ccc32)c1", "activity change, positive = activation": -38.1}, {"smiles": "Cc1cc(N2CCC(C)CC2)nc2ccc(NC(=O)CCC(=O)N3CCN(c4cccc(C(F)(F)F)c4)CC3)cc12", "activity change, positive = activation": -18.5}, {"smiles": "COc1ccc(C(=O)Nc2nc(-c3nnn(-c4ccc(F)cc4F)c3C)ns2)cc1", "activity change, positive = activation": -24.9}, {"smiles": "Cc1ccc(CN(C(=O)COc2cccc(Cl)c2)c2ccccn2)o1", "activity change, positive = activation": -10.8}, {"smiles": "Cc1ccc(C(C)C)c(OCCn2cc(C(=O)c3ccco3)c3ccccc32)c1", "activity change, positive = activation": -25.9}, {"smiles": "N#CCNC(=O)c1ccc(-c2ccnc(Nc3ccc(N4CCOCC4)cc3)n2)cc1", "activity change, positive = activation": -24.8}, {"smiles": "CCOc1ccc(-n2c(/C=C/c3cccc(F)c3)nc3cc(OC)c(OC)cc3c2=O)cc1", "activity change, positive = activation": -47.7}, {"smiles": "CCOc1ccc(CN2CCc3nc(N4CCN(c5ccccn5)CC4)ncc3C2)cc1OC", "activity change, positive = activation": -65.2}, {"smiles": "CCOC(=O)C1=C(CN(C)Cc2ccccc2)NC(=O)NC1c1ccc(OC)cc1", "note": "(centres undefined)", "activity change, positive = activation": -37.5}, {"smiles": "CCCN(C(=O)COc1cc(=O)n(CC)c2ccccc12)c1ccc(C(C)C)cc1", "activity change, positive = activation": -11.8}, {"smiles": "O=C(NCc1ccc(Cl)cc1)C1CCN(S(=O)(=O)c2ccc3c(c2)CCCN3C(=O)C2CCC2)CC1", "activity change, positive = activation": -26.1}, {"smiles": "COc1ccccc1CNS(=O)(=O)c1ccc2c(c1)CC(C)N2C(=O)C1CCC1", "note": "(centres undefined)", "activity change, positive = activation": -94.1}, {"smiles": "CCCN(C(=O)CCc1nc(-c2ccc(C)cc2)no1)c1ccc(OCC)cc1", "activity change, positive = activation": -22}, {"smiles": "Cc1ccc(C)c(NC(=O)CSc2nnc(-c3cc4occc4n3C)n2-c2ccccc2C)c1", "activity change, positive = activation": -19.7}, {"smiles": "O=C(Nc1ccc(F)c(Cl)c1)c1cc(S(=O)(=O)N2CCCc3ccccc32)ccc1F", "activity change, positive = activation": 24.1}, {"smiles": "Cc1cccc(NC(=O)Cc2ccc(-n3c(C)nc4cccnc43)cc2)c1C", "activity change, positive = activation": -30.5}, {"smiles": "COc1cc(CN2CCc3nc(N4CCN(c5ccccc5F)CC4)ncc3C2)ccc1OC(C)C", "activity change, positive = activation": -71.5}, {"smiles": "CCS(=O)(=O)c1ncc(Cl)c(C(=O)N(Cc2ccccc2)c2ccc(OC)cc2)n1", "activity change, positive = activation": -94.1}, {"smiles": "CCS(=O)(=O)c1oc(-c2ccc(F)cc2)nc1S(=O)(=O)c1ccc(Br)cc1", "activity change, positive = activation": 0.868}, {"smiles": "Cc1cc(C)c(S(=O)(=O)NCCc2csc3nc(-c4ccc(Cl)cc4)nn23)c(C)c1", "activity change, positive = activation": -37.2}, {"smiles": "O=C(Cc1ccccc1)Nc1cccc(-c2cn3cccnc3n2)c1", "Potency": "10.7 µM (active)"}, {"smiles": "Cc1oc(-c2cccc(Cl)c2)nc1CN1CCC(C(=O)NCCCN2CCN(c3ccc(F)cc3)CC2)CC1", "activity change, positive = activation": -80.7}, {"smiles": "Cc1ccc(-n2ncc3c(N(CCO)Cc4ccccc4)ncnc32)cc1", "Potency": "1.07 µM (active)"}, {"smiles": "Cc1cccc(CS(=O)(=O)Cc2ccc(C(=O)NCc3ccc(Cl)cc3)o2)c1", "activity change, positive = activation": -44.7}, {"smiles": "COC(=O)C1CCN(S(=O)(=O)c2ccc(N3CCCCS3(=O)=O)cc2)CC1", "activity change, positive = activation": -35.7}, {"smiles": "COc1ccccc1N1CCN(C(CNC(=O)C(=O)NCc2ccc(C)cc2)c2cccnc2)CC1", "note": "(centres undefined)", "activity change, positive = activation": -81.1}, {"smiles": "COc1ccccc1N1CCN(S(=O)(=O)c2ccc(F)c(C(=O)Nc3ccc(Cl)cc3C(F)(F)F)c2)CC1", "activity change, positive = activation": -27}, {"smiles": "Cc1nc(N2CCCC2)ncc1C(=O)Nc1ccc(OC(F)(F)F)cc1", "activity change, positive = activation": -33.4}, {"smiles": "Cc1ccc(Cl)cc1N1CCN(C(=O)c2ccc3c(c2)N(Cc2ccc(F)cc2)CCS3)CC1", "activity change, positive = activation": -36.5}, {"smiles": "CCc1c(C)nc2nncn2c1NCc1ccc(OC)cc1", "activity change, positive = activation": -50.3}, {"smiles": "COc1cccc(NC(CNS(=O)(=O)c2ccc(Cl)cc2)c2ccccc2)c1", "note": "(centres undefined)", "activity change, positive = activation": -76.1}, {"smiles": "CCOc1ccc(CCNC(=O)c2cc3n(n2)CCCN(Cc2ccc(C)cc2)C3=O)cc1OCC", "activity change, positive = activation": -25.1}, {"smiles": "CCCCC(=O)Nc1cccc(-c2nc3ccccc3s2)c1", "Potency": "3.01 µM (active)"}, {"smiles": "COc1cc(C2CC(=O)c3c([nH]c(C(=O)OCc4ccc(C)cc4)c3C)C2)cc(OC)c1OC", "note": "(centres undefined)", "activity change, positive = activation": -56.6}, {"smiles": "CC(C)Oc1ccc(CNC(=O)C2CCN(C(=O)N3CCOc4ccc(Cl)cc43)CC2)cc1", "activity change, positive = activation": -46.3}, {"smiles": "CC(C)c1ccc(NC(=O)c2ccc(F)c(S(=O)(=O)N3CCc4ccccc4C3)c2)cc1", "activity change, positive = activation": -28.5}]}]}
